Laboratory results published in PubChem BioAssay (EPA / NIEHS).
Calls of active or inactive are those of the source. Rule for the calls: active = hit-call score of the fitted dose curve at least 0.9, where 1 is the maximum; inactive = score below 0.9.

Legend:
Conditions in all cases: mRNA level, 48 h; actives raise or lower the signal
[1] = read-out: Peroxisomal acyl-coenzyme A oxidase 1 (ACOX1) gene, ACOX1 (gene 51); test: LTEA_HepaRG_ACOX1: Life Technologies and Expression Analysis (LTEA) Assay for Peroxisomal acyl-coenzyme A oxidase 1 (ACOX1) gene using HepaRG (AID 2283467)
Outline: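 Differentiated human HepaRG cells were exposed in duplicate for 48 h in serum-free induction medium to eight half-log concentrations up to 100 uM in 0.5% DMSO. ACOX1 mRNA was then quantified by TaqMan qRT-PCR, normalized to ACTB, GAPDH and POLR2A.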

[2] = read-out: Alkaline Phosphatase, Placental (ALPP) gene, ALPP (gene 250); test: LTEA_HepaRG_ALPP: Life Technologies and Expression Analysis (LTEA) Assay for Alkaline Phosphatase, Placental (ALPP) gene using HepaRG (AID 2283468)
Outline: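 HepaRG cells plated 48 h, then exposed in duplicate for 48 h in serum-free induction medium to 8-point half-log series from 100 uM in 0.5% DMSO. ALPP mRNA by TaqMan qRT-PCR, normalized to ACTB/GAPDH/POLR2A; bidirectional fit versus DMSO.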

[3] = read-out: Bcl-2 (BAD) gene, BAD (gene 572); test: LTEA_HepaRG_BAD: Life Technologies and Expression Analysis (LTEA) Assay for Bcl-2 (BAD) gene using HepaRG (AID 2283469)
Outline: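 Differentiated human HepaRG cells in serum-free induction medium were exposed in duplicate for 48 h to eight concentrations (top 100 uM, half-log steps, 0.5% DMSO). BAD mRNA was quantified by qRT-PCR normalised to ACTB, GAPDH and POLR2A, with bidirectional fitting versus DMSO.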

[4] = read-out: Bcl-2 (BAX) gene, BAX (gene 581); test: LTEA_HepaRG_BAX: Life Technologies and Expression Analysis (LTEA) Assay for Bcl-2 (BAX) gene using HepaRG (AID 2283470)
Outline: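 Differentiated HepaRG cells exposed 48 h in serum-free induction medium, eight half-log concentrations from 100 uM, in duplicate, 0.5% DMSO vehicle. BAX mRNA by TaqMan qRT-PCR, normalised to ACTB, GAPDH and POLR2A.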

[5] = read-out: adenosine kinase (ADK) gene, ADK (gene 132); test: LTEA_HepaRG_ADK: Life Technologies and Expression Analysis (LTEA) Assay for adenosine kinase (ADK) gene using HepaRG (AID 2283471)
Outline: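 Following 48 h exposure of HepaRG cells in 0.5% DMSO (top concentration 100 uM, duplicate wells), ADK mRNA induction or suppression was measured by qRT-PCR, normalised to ACTB/GAPDH/POLR2A, and fitted bidirectionally relative to vehicle.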

[6] = read-out: Alpha-fetoprotein (AFP) gene, AFP (gene 174); test: LTEA_HepaRG_AFP: Life Technologies and Expression Analysis (LTEA) Assay for Alpha-fetoprotein (AFP) gene using HepaRG (AID 2283472)
Outline: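 Differentiated human HepaRG cells exposed 48 h in serum-free induction medium, 8-point half-log series from 100 uM in 0.5% DMSO, duplicate. AFP mRNA by qRT-PCR, normalized to ACTB, GAPDH, POLR2A; bidirectional fit vs DMSO.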

[7] = read-out: BCL2L11 (gene 10018); test: LTEA_HepaRG_BCL2L11: Life Technologies and Expression Analysis (LTEA) Assay for Bcl-2 (BCL2L11) gene using HepaRG (AID 2283473)
Outline: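 Differentiated human HepaRG cells were exposed 48 h in serum-free induction medium to eight half-log concentrations up to 100 uM in 0.5% DMSO, in duplicate. BCL2L11 mRNA was quantified by TaqMan qRT-PCR, normalized to ACTB, GAPDH and POLR2A; induction or repression fitted versus DMSO.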

[8] = read-out: Apoptosis regulator Bcl-2 (Homo sapiens) (UniProt P10415); test: LTEA_HepaRG_BCL2: Life Technologies and Expression Analysis (LTEA) Assay for Bcl-2 gene using HepaRG (AID 2283475)
Outline: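 Differentiated human HepaRG cells in serum-free induction medium exposed 48 h, in duplicate, to 8-point half-log series from 100 uM in 0.5% DMSO. BCL2 mRNA by qRT-PCR (TaqMan/Fluidigm), normalized to ACTB, GAPDH, POLR2A; bidirectional fit against DMSO.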

[9] = read-out: Bcl-2 (BID) gene, BID (gene 637); test: LTEA_HepaRG_BID: Life Technologies and Expression Analysis (LTEA) Assay for Bcl-2 (BID) gene using HepaRG (AID 2283476)
Outline: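 Gene expression by qRT-PCR in HepaRG cells after 48 h exposure, duplicate wells, eight half-log concentrations topping at 100 uM in 0.5% DMSO. Normalized to ACTB, GAPDH, POLR2A; bidirectional fitting relative to DMSO.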

[10] = read-out: Caspase-3 (Homo sapiens) (UniProt P42574); test: LTEA_HepaRG_CASP3: Life Technologies and Expression Analysis (LTEA) Assay for cysteine-aspartic acid protease (CASP3) using HepaRG (AID 2283477)
Outline: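 Differentiated HepaRG cells, plated 48 h, were treated in duplicate in serum-free induction medium for 48 h with eight half-log concentrations up to 100 uM in 0.5% DMSO. CASP3 mRNA measured by qRT-PCR, normalized to ACTB, GAPDH, POLR2A.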

[11] = read-out: Cytochrome P450 (CYP24A1), CYP24A1 (gene 1591); test: LTEA_HepaRG_CYP24A1: Life Technologies and Expression Analysis (LTEA) Assay for Cytochrome P450 (CYP24A1) using HepaRG (AID 2283478)
Outline: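 HepaRG cells plated 48 h, then exposed in duplicate in serum-free induction medium for 48 h to 8-point half-log series from 100 uM in 0.5% DMSO. CYP24A1 mRNA by Fluidigm qRT-PCR, normalized to ACTB, GAPDH, POLR2A; bidirectional fit versus DMSO.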

[12] = read-out: Cytochrome P450 (CYP1A2), CYP1A2 (gene 1544); test: LTEA_HepaRG_CYP1A2: Life Technologies and Expression Analysis (LTEA) Assay for Cytochrome P450 (CYP1A2) using HepaRG (AID 2283479)
Outline: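 Differentiated human HepaRG cells in serum-free induction medium exposed 48 hours in duplicate to 8 half-log concentrations from 100 uM, 0.5% DMSO. CYP1A2 mRNA quantified by qRT-PCR, normalized to ACTB, GAPDH and POLR2A; bidirectional fitting versus DMSO.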

[13] = read-out: cysteine-aspartic acid protease (CASP8), CASP8 (gene 841); test: LTEA_HepaRG_CASP8: Life Technologies and Expression Analysis (LTEA) Assay for cysteine-aspartic acid protease (CASP8) using HepaRG (AID 2283480)
Outline: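 Differentiated human HepaRG cells, plated 48 h then switched to serum-free induction medium, were exposed in duplicate for 48 h to 8 half-log concentrations up to 100 uM in 0.5% DMSO. CASP8 mRNA was quantified by qRT-PCR, normalized to ACTB/GAPDH/POLR2A.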

[14] = read-out: Cytochrome P450 (CYP2B6), CYP2B6 (gene 1555); test: LTEA_HepaRG_CYP2B6: Life Technologies and Expression Analysis (LTEA) Assay for Cytochrome P450 (CYP2B6) using HepaRG (AID 2283481)
Outline: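 Differentiated human HepaRG cells in serum-free induction medium, dosed in duplicate for 48 h over 8 half-log concentrations topping at 100 uM (0.5% DMSO). CYP2B6 mRNA measured by TaqMan qRT-PCR, normalized to ACTB, GAPDH, POLR2A; bidirectional fit versus DMSO.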

[15] = read-out: Cytochrome P450 2C19 (Homo sapiens) (UniProt P33261); test: LTEA_HepaRG_CYP2C19: Life Technologies and Expression Analysis (LTEA) Assay for CYP2C19 using HepaRG (AID 2283482)
Outline: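 Differentiated HepaRG cells in serum-free induction medium exposed 48 h in duplicate, 8 concentrations from 100 uM by half-log steps in 0.5% DMSO. CYP2C19 mRNA measured by TaqMan qRT-PCR, normalized to ACTB, GAPDH, POLR2A. Bidirectional fit versus DMSO.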

[16] = read-out: CYP2C8 (gene 1558); test: LTEA_HepaRG_CYP2C8: Life Technologies and Expression Analysis (LTEA) Assay for CYP2C8 using HepaRG (AID 2283483)
Outline: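 Differentiated human HepaRG cells were exposed for 48 h in serum-free induction medium to eight half-log concentrations up to 100 uM in 0.5% DMSO, in duplicate. CYP2C8 mRNA was measured by TaqMan qRT-PCR, normalized to ACTB, GAPDH and POLR2A, and fitted bidirectionally against DMSO.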

[17] = read-out: CYP2C9 (gene 1559); test: LTEA_HepaRG_CYP2C9: Life Technologies and Expression Analysis (LTEA) Assay for CYP2C9 using HepaRG (AID 2283484)
Outline: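 Differentiated human HepaRG cells were exposed 48 h in serum-free induction medium to eight half-log concentrations up to 100 uM in 0.5% DMSO. CYP2C9 mRNA was measured by qRT-PCR, normalized to ACTB, GAPDH and POLR2A, and fitted bidirectionally against DMSO.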

[18] = read-out: CYP2E1 (gene 1571); test: LTEA_HepaRG_CYP2E1: Life Technologies and Expression Analysis (LTEA) Assay for CYP2E1 using HepaRG (AID 2283485)
Outline: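 HepaRG cells, plated 48 h, then exposed 48 h in serum-free induction medium to eight half-log concentrations from 100 uM in 0.5% DMSO, duplicate. CYP2E1 mRNA by qRT-PCR, normalized to ACTB/GAPDH/POLR2A; bidirectional fit versus DMSO.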

[19] = read-out: CYP4A11 (gene 1579); test: LTEA_HepaRG_CYP4A11: Life Technologies and Expression Analysis (LTEA) Assay for CYP4A11 using HepaRG (AID 2283486)
Outline: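 Differentiated HepaRG cells, 48 h after plating, exposed in duplicate for 48 h to 8 half-log concentrations up to 100 uM in 0.5% DMSO in serum-free induction medium. CYP4A11 mRNA measured by TaqMan qRT-PCR, normalized to ACTB, GAPDH and POLR2A.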

[20] = read-out: Apolipoprotein A-V (APOA5) gene, APOA5 (gene 116519); test: LTEA_HepaRG_APOA5: Life Technologies and Expression Analysis (LTEA) Assay for Apolipoprotein A-V (APOA5) gene using HepaRG (AID 2283474)
Outline: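 Differentiated HepaRG cells in serum-free induction medium, exposed 48 h in duplicate to eight half-log concentrations topping at 100 uM (0.5% DMSO). APOA5 mRNA by Fluidigm TaqMan qRT-PCR, normalized to ACTB, GAPDH and POLR2A; bidirectional fit versus DMSO.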

Measured: AC50

Sequence of Apoptosis regulator Bcl-2 (Homo sapiens) (P10415 whole entry, looked up): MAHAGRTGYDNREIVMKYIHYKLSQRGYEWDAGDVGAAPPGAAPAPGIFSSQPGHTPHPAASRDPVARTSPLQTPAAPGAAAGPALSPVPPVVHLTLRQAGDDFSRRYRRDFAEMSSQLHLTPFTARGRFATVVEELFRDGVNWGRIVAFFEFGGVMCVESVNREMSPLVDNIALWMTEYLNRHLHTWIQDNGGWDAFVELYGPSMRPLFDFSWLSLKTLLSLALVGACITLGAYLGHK
Sequence of Cytochrome P450 2C19 (Homo sapiens) (P33261 whole entry, looked up): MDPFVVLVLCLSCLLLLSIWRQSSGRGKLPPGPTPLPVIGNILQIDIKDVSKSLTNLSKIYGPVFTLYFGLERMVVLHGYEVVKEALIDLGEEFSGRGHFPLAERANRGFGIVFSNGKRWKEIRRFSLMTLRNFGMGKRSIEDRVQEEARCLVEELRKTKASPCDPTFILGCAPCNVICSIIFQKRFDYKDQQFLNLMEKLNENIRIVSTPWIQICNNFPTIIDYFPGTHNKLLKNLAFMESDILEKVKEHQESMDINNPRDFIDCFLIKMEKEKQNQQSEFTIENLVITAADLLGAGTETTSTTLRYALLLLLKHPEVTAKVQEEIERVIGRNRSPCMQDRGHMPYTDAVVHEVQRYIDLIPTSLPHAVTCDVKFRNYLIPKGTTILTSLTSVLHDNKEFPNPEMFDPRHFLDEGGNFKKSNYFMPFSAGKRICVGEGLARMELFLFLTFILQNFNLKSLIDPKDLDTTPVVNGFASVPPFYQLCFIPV
Sequence of Caspase-3 (Homo sapiens) (P42574 whole entry, looked up): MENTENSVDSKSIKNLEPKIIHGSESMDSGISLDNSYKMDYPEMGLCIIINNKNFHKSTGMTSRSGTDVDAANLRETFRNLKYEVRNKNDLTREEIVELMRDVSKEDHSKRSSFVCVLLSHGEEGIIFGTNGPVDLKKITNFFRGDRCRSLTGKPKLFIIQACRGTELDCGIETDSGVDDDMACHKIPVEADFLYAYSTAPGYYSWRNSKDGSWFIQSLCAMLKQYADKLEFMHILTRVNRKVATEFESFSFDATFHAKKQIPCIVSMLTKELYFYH

O=C(N[C@H]1CN2CCC1CC2)c1cc2ccoc2cn1
active: [12] 50 µM | [14] 50 µM
not listed: [20]
inactive: all other assays above

CCCCCCCCCC[N+](C)(C)CCCCCCCCCC
active: [1] 76.4 µM | [2] 90.5 µM | [4] 60.3 µM | [5] 79.1 µM | [10] 75.9 µM | [17] 60 µM | [19] 26.3 µM
not listed: [15]
inactive: all other assays above

Nn1cnnc1
not listed: [18]
inactive: all other assays above

O=S(=O)(O)C(F)(F)C(F)(F)C(F)(F)C(F)(F)F
active: [14] 52.5 µM
inactive: all other assays above

c1ccc(-c2ccccc2)cc1
not listed: [18]
inactive: all other assays above

O=S(=O)(O)C(F)(F)C(F)(F)C(F)(F)C(F)(F)C(F)(F)C(F)(F)F
active: [1] 6.58 µM | [20] 3.42 µM | [14] 24.6 µM | [16] 50 µM | [17] 6.28 µM | [19] 22.8 µM
not listed: [15] | [18]
inactive: all other assays above

Cc1cccc([N+](=O)[O-])c1
active: [14] 8.74 µM
not listed: [18] | [20]
inactive: all other assays above

CCOCCOC(C)=O
active: [14] 20.3 µM
not listed: [15] | [18]
inactive: all other assays above

Cc1cc(-c2ccc(N)c(C)c2)ccc1N
active: [6] 34 µM | [12] 37 µM | [14] 9.15 µM
not listed: [18]
inactive: all other assays above

O=C(O)C(F)(F)C(F)(F)C(F)(F)C(F)(F)C(F)(F)F
active: [1] 9.92 µM | [5] 3 µM | [10] 9.92 µM | [14] 19.6 µM | [15] 5.35 µM | [16] 8.32 µM | [17] 9.92 µM | [19] 50 µM
not listed: [18] | [20]
inactive: all other assays above

CC(C)C(=O)OCC(C)(C)C(OC(=O)C(C)C)C(C)C (stereo unspecified)
not listed: [15] | [18]
inactive: all other assays above

Nc1ccc(-c2ccc(N)cc2)cc1
active: [14] 50 µM | [19] 33.1 µM
not listed: [18] | [20]
inactive: all other assays above

Oc1c(Cl)c(Cl)c(Cl)c(Cl)c1Cl
active: [1] 3.29 µM | [2] 5.48 µM | [5] 6.68 µM | [6] 3.19 µM | [7] 6.24 µM | [20] 3.95 µM | [9] 4.97 µM | [10] 6.5 µM | [12] 3.83 µM | [13] 6.64 µM | [14] 3.43 µM | [16] 4.44 µM | [17] 3.08 µM | [19] 4.37 µM
inactive: [3] | [4] | [8] | [11]
